Source: PubChem BioAssay
ASM inhibitor = human S-ASM enzyme inhibition | P17405 | Potency, µM (series often up to 57.5 µM), for inactives: at the top dose activity change, negative = inhibition, most hits filed as inhibitors | AID 504937 | actives 0.006% (n = 340,000) | placental ASM, HMU-PC fluorogenic substrate, 60 min; active = well fitted inhibition curve with a large enough effect; inconclusive = small, poorly fitted or top-dose-only effect; inactive = no such curve, though single readings can be large or run the other way
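HMU-PC0 cleavage (9 uM final) by human placental ASM, 60 min at 37 °C following 10 min compound exposure at RT; stopped at pH 10, fluorescence Ex 386/Em 447 nm.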
BCR signal inh = chronic active BCR signaling inhibition; Potency, µM (doses to about 46.1 µM), for inactives: at the top dose activity change, negative = inhibition, most hits filed as inhibitors; ABC-DLBCL IkBa-CBG/CBR reporter, luminescence ratio, 4 h; AID 493014; actives 0.05% (n = 340,000); active = well fitted inhibition curve with a large enough effect in the signal ratio, with a control signal flat, not every such curve was filed as active; inconclusive = small, poorly fitted or top-dose-only effect, or effect the other way, or a change in a side signal; the % refers to the signal ratio;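 note: plate controls were basal doxycycline-induced cells for no effect and cells given 10 µM MG132 for full effect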
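Compounds up to 46 uM were incubated four hours with TMD8 cells whose green CBG68 luciferase is fused to IkappaBalpha; red CBR luminescence normalised the signal, and concentration-effect curves were fitted to fusion, red and ratio data.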
gsp ag = gsp mutant agonism; Potency, µM (titrated, usually from 76.9 µM), for inactives: top-dose activation (cAMP increase), usual class: activators; gsp mutant cells, cAMP HTRF, 30 min; AID 624287; actives 0.13% (n = 340,000); active = well fitted activation curve with a large enough effect; inconclusive = small, poorly fitted or top-dose-only effect, or another doubt; inactive = no such curve, though single readings can be large or run the other way; cell line not stated here;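 note: phosphodiesterase inhibitor Ro 20-1724 added with compounds to block cAMP breakdown; nearly all actives have a fitted effect of over 60% in size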
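Cells stably selected in G418 were plated at 2000/well, grown 16-24 hr, then given compounds in DMSO with the PDE inhibitor […] (300 uM solution added) for 30 min at 37C; cAMP was read by HTRF.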
MBNL1 CUG block = inhibitors of human MBNL1 binding to CUG repeat RNA. actives 0.036% (n = 280,000). Q9NR56. TR-FRET MBNL1-His/biotin-(CUG)12 binding, 665/545 ratio. Potency, µM (top dose mostly 57.5 µM), for inactives: at the highest dose activity change, negative = inhibition, actives largely listed as inhibitors; active = well fitted inhibition curve with a large enough effect in the signal ratio, with a control signal flat, not every such curve was filed as active; inconclusive = small, poorly fitted or top-dose-only effect, or effect the other way, or a change in a side signal; inactive = no such curve, though single readings can be large or run the other way; the % refers to the signal ratio; note: % is set by controls: 0 for no effect and ±100 for the full control effect
Target sequence (Q9NR56 whole entry, looked up): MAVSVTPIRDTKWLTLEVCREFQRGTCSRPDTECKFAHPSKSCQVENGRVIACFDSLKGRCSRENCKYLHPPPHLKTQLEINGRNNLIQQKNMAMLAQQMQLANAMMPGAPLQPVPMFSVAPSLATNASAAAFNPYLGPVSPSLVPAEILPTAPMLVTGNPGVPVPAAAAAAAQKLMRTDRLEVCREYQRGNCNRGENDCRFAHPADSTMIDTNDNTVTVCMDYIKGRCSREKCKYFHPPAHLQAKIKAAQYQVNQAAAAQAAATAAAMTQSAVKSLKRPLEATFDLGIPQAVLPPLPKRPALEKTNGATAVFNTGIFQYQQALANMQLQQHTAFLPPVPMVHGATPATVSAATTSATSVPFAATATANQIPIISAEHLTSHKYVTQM
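Ratiometric TR-FRET (665 over 545 nm, excitation 340 nm) tracks disruption of MBNL1-His/biotin-(CUG)12 complex after 60 min at room temperature, with compounds at 92 nM to 58 uM final.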
gsp antagonist = gsp mutant antagonism; gsp-mutant cells, cAMP HTRF, 30 min; Potency, µM (highest dose often 76.9 µM), inactives show at the highest dose activity change, negative = inhibition, most hits filed as inhibitors; actives 0.4% (n = 340,000); calls by dose curve; cell line not stated here;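 note: intracellular cAMP measured with PDE inhibitor Ro 20-1724 present during compound exposure; % is set by controls: 0 for no effect and ±100 for the full control effect; nearly all actives have a fitted effect of over 65% in size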
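G418-selected cells were plated in DMEM/10% FBS for 16-24 h at 37C, then treated with compounds plus the PDE inhibitor […] (300 uM solution added) for 30 min at 37C. Intracellular cAMP was measured by HTRF after 30 min lysis at room temperature.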
* = called active by the depositor; ? = inconclusive; . = no result shown; [ ] = dose if it differs, or a comment. Hits are enriched below; roughly 0.62% of the tested compounds scored in any of these assays. Potency is the fitted concentration of half-maximal effect.

SMILES | ASM inhibitor | BCR signal inh | gsp ag | MBNL1 CUG block | gsp antagonist
O=C(Nc1nnc(S(=O)(=O)N2CCCC2)s1)c1cccc([N+](=O)[O-])c1 | -2% | ? | ? | ? | 50µM*
O=C(CCc1nc(-c2ccc(Cl)cc2)no1)NCc1ccccc1CN1CCOCC1 | 2% | 3% | 11% | . | 3%
O=C(CN1CCN(S(=O)(=O)c2ccccc2C(F)(F)F)CC1)NCc1cccs1 | -2% | 2% | -2%[15.4 µM] | . | 4%
COc1ccccc1NC(=O)Cc1noc(CSc2cccc[n+]2[O-])n1 | 3% | 23µM* | 26% | 1% | 2%
COc1cc(CNn2nnnc2N)cc(Br)c1OCc1c(Cl)cccc1Cl | -12% | -19% | -3% | 0% | 40µM*
CCN(C1CCCCC1)S(=O)(=O)CCNC(=O)c1ccc2c(c1)OCO2 | -4% | -3% | 3%[15.4 µM] | . | 7%
CSc1cccc(NC(=O)CCCn2c(=O)c3cccn3c3cccnc32)c1 | -3% | -1% | -1% | -1% | -1%
COc1ccc(CCC(=O)N2CCN(C(=O)c3ccccc3)CC2)cc1 | 1% | 1% | -7% | -7% | 2%
[N-]=C=C1C(=S)NC(=O)[C@H]([n+]2ccccc2)[C@H]1c1ccc(Cl)cc1 | 1% | ? | 20µM* | . | 5%
O=C(NCc1cccc(Cl)c1)c1ccc(S(=O)(=O)N2CCCCC2)cc1 | . | . | -32% | . | .
COC(=O)Cc1ccc(NC(=O)c2ccc3c(c2)C(=O)N(Cc2cccnc2)C3=O)cc1 | 2% | -5% | -19% | ? | -11%
CCN(CC(=O)Nc1ccc(OC)cc1)C(=O)CSCC(=O)Nc1cc(C)on1 | -3% | 2% | -20% | . | -5%
N#C/C(=N\Nc1ccc(Cl)c(Cl)c1)C(=O)C1CC1 | -22% | ? | -24% | -11% | 25µM*
CCOC(=O)C(=CNc1ccc2c(c1)c1ccccc1n2CC)C(=O)OCC | 102% | ? | 1% | -3% | 32µM*
CCOC(=O)N1CCN(C(=O)c2oc3ccc(S(=O)(=O)N4CC(C)CC(C)C4)cc3c2C)CC1 (stereo not given) | -3% | -6% | 3% | -6% | 35µM*
CCCc1cc(C(=O)Nc2ccc(C(=O)c3ccccc3)cc2)n(C)n1 | -3% | 2% | 4% | -3% | ?
O=C(CNS(=O)(=O)c1ccc2ccccc2c1)OCC(=O)c1ccc(Br)s1 | 1% | -29% | 8.9µM* | 23% | 14%
CCOC(=O)CSc1cc(=O)n(CC)c2ccccc12 | -3% | 0% | ? | 12% | ?
CCOc1ccc(S(=O)(=O)N(CC)CC)cc1NC(=O)CSCc1c(C)noc1C | 2% | 0% | 10µM* | . | 1%
C=CCNC(=S)N/N=C/c1ccc(C(C)(C)C)cc1 | -9% | 11µM* | -28% | -5% | 3%
CSCCC(NC(=O)c1ccco1)C(=O)Nc1ccncc1 (stereo not given) | 0% | -1% | ? | 3% | -1%
Cc1cc(C)n(-c2ccc(NC(=O)C3CCCCN3C(=O)c3ccoc3C)cc2)n1 (stereo not given) | -1% | 0% | -43% | 7% | 10%
COc1ccc(C=O)cc1OS(=O)(=O)c1ccc(NC(C)=O)cc1 | -2% | 18µM* | 21%[15.4 µM] | . | 9%
CCOC(=O)c1nc(Nc2ccc(Nc3ccccc3)cc2)c2ccccc2n1 | ? | ? | -15% | ? | ?
Cc1ccc(Cl)cc1N1CCN(C(=O)Cn2ccc3ccccc3c2=O)CC1 | -9% | 5% | -6% | -2% | 25µM*
COc1ccccc1C(CNC(=O)C1CCN(C(=O)Nc2ccccc2)CC1)N1CCCC1 (stereo not given) | 2% | ? | -2% | . | 9%
O=C(NC1CC1)c1nc2c(nnn2Cc2ccccc2Cl)c(=O)[nH]1 | -3% | -24% | ? | 11% | -4%
Cc1ccc(-c2csc(NC(=O)c3c(C)noc3C)n2)cc1 | -12% | 11% | -39% | . | ?
COc1ccc(C2=Nn3c(nnc3-c3ccccc3F)SC2)cc1OC1CCCC1 | ? | 5.8µM* | . | . | .
